Results published in article PMC5540273 (PLoS ONE, 2017).

Experiments:
Settings in all cases: concentration: 1 μM, replicates: in singlicate; n = 1
PHKG1 = tested on: PHKG1
PHKG2 = tested on: PHKG2
PIK3C2B = tested on: PIK3C2B
PIK3C2G = tested on: PIK3C2G
PIK3CA = tested on: PIK3CA
PIK3CB = tested on: PIK3CB
PIK3CD = tested on: PIK3CD
PIK3CG = tested on: PIK3CG
PIK4CB = tested on: T1, PIK4CB
T1 construct: gene PI4KB

PIKFYVE = tested on: PIKFYVE
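Note: KINOMEscan kinase panel screen.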

What does the source list for `CC1=C(C(=O)Nc2cc3cn[nH]c3cc2F)C(c2ccc(C(F)(F)F)cc2)CC(=O)N1` (stereo not drawn) [GSK429286]?
%Inh (PHKG1): 0%; %Inh (PHKG2): 0%; %Inh (PIK3C2B): 0%; %Inh (PIK3C2G): 0%; %Inh (PIK3CA): 0%; %Inh (PIK3CB): 0%; %Inh (PIK3CD): 34%; %Inh (PIK3CG): 0%; %Inh (PIK4CB): 0%; %Inh (PIKFYVE): 0%

Which results are given for `Cc1cc(NCC(c2ccccc2)c2ccccc2)nc(NCc2ccc(C(F)(F)F)cc2)n1` [GW497681]?
%Inh (PHKG1): 0%; %Inh (PHKG2): 0%; %Inh (PIK3C2B): 0%; %Inh (PIK3C2G): 0%; %Inh (PIK3CA): 0%; %Inh (PIK3CB): 0%; %Inh (PIK3CD): 0%; %Inh (PIK3CG): 0%; %Inh (PIK4CB): 0%; %Inh (PIKFYVE): 0%

`Nc1nc(-c2nccs2)c(-c2ccnc3ccccc23)s1` [GW693542] was tested. Which “%Inh” value (PHKG1) did it give?
The value was 2%.

What about the “%Inh” value (PHKG2) of the same compound?
The value was 0%.

What about the “%Inh” value (PIK3C2B) of the same compound?
Its value is 0%.

And the “%Inh” value (PIK3C2G)?
The value was 0%.

What about the “%Inh” value (PIK3CA) of the same compound?
The value was 0%.

And the “%Inh” value (PIK3CB)?
Its value is 0%.

What about the “%Inh” value (PIK3CD) of the same compound?
Its value is 0%.

And the “%Inh” value (PIK3CG)?
The value was 0%.

And the “%Inh” value (PIK4CB)?
Its value is 0%.

What about the “%Inh” value (PIKFYVE) of the same compound?
Its value is 0%.

Which results are given for `Nc1ncnc2[nH]c(-c3ccccc3)nc12` [AH5015]?
%Inh (PHKG1): 0%; %Inh (PHKG2): 0%; %Inh (PIK3C2B): 0%; %Inh (PIK3C2G): 0%; %Inh (PIK3CA): 0%; %Inh (PIK3CB): 0%; %Inh (PIK3CD): 0%; %Inh (PIK3CG): 0%; %Inh (PIK4CB): 37%; %Inh (PIKFYVE): 8%

For `Cn1ccc2ncnc(Oc3ccc(NC(=O)Nc4ccccc4)cc3)c21`, which “%Inh” value (PHKG1) is on record?
Its value is 0%.

What about the “%Inh” value (PHKG2) of the same compound?
Its value is 0%.

What about the “%Inh” value (PIK3C2B) of the same compound?
The value was 0%.

And the “%Inh” value (PIK3C2G)?
Its value is 22%.

What about the “%Inh” value (PIK3CA) of the same compound?
Its value is 0%.

And the “%Inh” value (PIK3CB)?
The value was 16%.

What about the “%Inh” value (PIK3CD) of the same compound?
Its value is 0%.

What about the “%Inh” value (PIK3CG) of the same compound?
Its value is 0%.

And the “%Inh” value (PIK4CB)?
The value was 0%.

What about the “%Inh” value (PIKFYVE) of the same compound?
Its value is 21%.

Which results are given for `O=C(Nc1n[nH]c2cc(-c3cccc(F)c3F)ccc12)C1CC1` [SB-733894]?
%Inh (PHKG1): 3%; %Inh (PHKG2): 25%; %Inh (PIK3C2B): 17%; %Inh (PIK3C2G): 15%; %Inh (PIK3CA): 0%; %Inh (PIK3CB): 0%; %Inh (PIK3CD): 0%; %Inh (PIK3CG): 19%; %Inh (PIK4CB): 8%; %Inh (PIKFYVE): 100%

For `C[C@@H]1CCCCN1c1cc(-c2ccc3c(N)n[nH]c3c2)nc(N)n1` [GSK2258759], which “%Inh” value (PHKG1) is on record?
Its value is 0%.

And the “%Inh” value (PHKG2)?
Its value is 0%.

What about the “%Inh” value (PIK3C2B) of the same compound?
The value was 0%.

And the “%Inh” value (PIK3C2G)?
The value was 0%.

What about the “%Inh” value (PIK3CA) of the same compound?
Its value is 0%.

What about the “%Inh” value (PIK3CB) of the same compound?
Its value is 0%.

What about the “%Inh” value (PIK3CD) of the same compound?
The value was 0%.

What about the “%Inh” value (PIK3CG) of the same compound?
The value was 0%.

And the “%Inh” value (PIK4CB)?
The value was 0%.

What about the “%Inh” value (PIKFYVE) of the same compound?
The value was 7%.

What does the source list for `CC(C)(C)c1ccc(C(=O)Nc2cn3cc(-c4cccnc4)ccc3n2)cc1`?
%Inh (PHKG1): 8%; %Inh (PHKG2): 34%; %Inh (PIK3C2B): 0%; %Inh (PIK3C2G): 24%; %Inh (PIK3CA): 0%; %Inh (PIK3CB): 45%; %Inh (PIK3CD): 0%; %Inh (PIK3CG): 0%; %Inh (PIK4CB): 16%; %Inh (PIKFYVE): 22%

For `Cc1cccc(-c2nc(-c3ccc(S(C)(=O)=O)cc3)sc2-c2ccnc(NCCc3ccccc3)c2)c1`, which “%Inh” value (PHKG1) is on record?
Its value is 0%.

And the “%Inh” value (PHKG2)?
The value was 9%.

And the “%Inh” value (PIK3C2B)?
The value was 0%.

And the “%Inh” value (PIK3C2G)?
The value was 18%.

What about the “%Inh” value (PIK3CA) of the same compound?
Its value is 1%.

And the “%Inh” value (PIK3CB)?
The value was 11%.

What about the “%Inh” value (PIK3CD) of the same compound?
Its value is 26%.

And the “%Inh” value (PIK3CG)?
Its value is 17%.

And the “%Inh” value (PIK4CB)?
Its value is 0%.

What about the “%Inh” value (PIKFYVE) of the same compound?
Its value is 0%.

For `COc1cc2nccc(Nc3ccc(NC(=O)c4ccc(C)cc4)c(O)c3)c2cc1OC.Cl` [GW440132], which “%Inh” value (PHKG1) is on record?
The value was 15%.

What about the “%Inh” value (PHKG2) of the same compound?
Its value is 0%.

And the “%Inh” value (PIK3C2B)?
Its value is 100%.

And the “%Inh” value (PIK3C2G)?
Its value is 0%.

What about the “%Inh” value (PIK3CA) of the same compound?
The value was 100%.

What about the “%Inh” value (PIK3CB) of the same compound?
Its value is 0%.

What about the “%Inh” value (PIK3CD) of the same compound?
The value was 0%.

And the “%Inh” value (PIK3CG)?
Its value is 100%.

What about the “%Inh” value (PIK4CB) of the same compound?
The value was 0%.

And the “%Inh” value (PIKFYVE)?
Its value is 0%.

For `COc1ccccc1-c1ccc2c(NC(=O)C3CC3)n[nH]c2n1` [SB-711239], which “%Inh” value (PHKG1) is on record?
The value was 1%.

And the “%Inh” value (PHKG2)?
The value was 0%.

And the “%Inh” value (PIK3C2B)?
The value was 0%.

What about the “%Inh” value (PIK3C2G) of the same compound?
Its value is 45%.

What about the “%Inh” value (PIK3CA) of the same compound?
Its value is 0%.

What about the “%Inh” value (PIK3CB) of the same compound?
The value was 25%.

What about the “%Inh” value (PIK3CD) of the same compound?
Its value is 23%.

What about the “%Inh” value (PIK3CG) of the same compound?
The value was 0%.

What about the “%Inh” value (PIK4CB) of the same compound?
Its value is 0%.

And the “%Inh” value (PIKFYVE)?
Its value is 17%.

With `O=C(O)COc1ncnc2cc(-c3ccc4[nH]ncc4c3)sc12` as the compound, how does the “%Inh” value (PHKG1) read?
The value was 13%.

And the “%Inh” value (PHKG2)?
The value was 3%.

What about the “%Inh” value (PIK3C2B) of the same compound?
The value was 0%.

And the “%Inh” value (PIK3C2G)?
The value was 23%.

What about the “%Inh” value (PIK3CA) of the same compound?
The value was 0%.

And the “%Inh” value (PIK3CB)?
The value was 47%.

And the “%Inh” value (PIK3CD)?
Its value is 5%.

What about the “%Inh” value (PIK3CG) of the same compound?
The value was 0%.

What about the “%Inh” value (PIK4CB) of the same compound?
Its value is 35%.

And the “%Inh” value (PIKFYVE)?
The value was 12%.

What does the source list for `COc1ccccc1CNC(=O)c1cc(C(=O)c2ccccc2C)c[nH]1` [GSK364507]?
%Inh (PHKG1): 1%; %Inh (PHKG2): 0%; %Inh (PIK3C2B): 0%; %Inh (PIK3C2G): 0%; %Inh (PIK3CA): 0%; %Inh (PIK3CB): 0%; %Inh (PIK3CD): 0%; %Inh (PIK3CG): 0%; %Inh (PIK4CB): 16%; %Inh (PIKFYVE): 0%

Which “%Inh” value (PHKG1) does the source give for `Fc1cc(Cl)ccc1Nc1ccnc2cc(I)ccc12` [GW551191] here?
The value was 0%.

And the “%Inh” value (PHKG2)?
The value was 0%.

What about the “%Inh” value (PIK3C2B) of the same compound?
Its value is 0%.

And the “%Inh” value (PIK3C2G)?
Its value is 0%.

And the “%Inh” value (PIK3CA)?
The value was 0%.

What about the “%Inh” value (PIK3CB) of the same compound?
Its value is 0%.

What about the “%Inh” value (PIK3CD) of the same compound?
Its value is 0%.

What about the “%Inh” value (PIK3CG) of the same compound?
The value was 0%.

And the “%Inh” value (PIK4CB)?
Its value is 0%.

What about the “%Inh” value (PIKFYVE) of the same compound?
The value was 0%.

How did the “%Inh” value (PHKG1) turn out when `Cc1c(O)cccc1Nc1ccnc2ccc(C(F)(F)F)cc12.Cl` [GW466413] was run?
The value was 3%.

What about the “%Inh” value (PHKG2) of the same compound?
The value was 0%.

And the “%Inh” value (PIK3C2B)?
Its value is 18%.

What about the “%Inh” value (PIK3C2G) of the same compound?
The value was 48%.

What about the “%Inh” value (PIK3CA) of the same compound?
The value was 0%.

And the “%Inh” value (PIK3CB)?
Its value is 0%.

And the “%Inh” value (PIK3CD)?
The value was 25%.

What about the “%Inh” value (PIK3CG) of the same compound?
The value was 0%.

And the “%Inh” value (PIK4CB)?
The value was 3%.

What about the “%Inh” value (PIKFYVE) of the same compound?
The value was 11%.

What does the source list for `Cc1nnc(-c2ccc3occ(-c4ccc(S(C)=O)cc4)c3c2)[nH]1` (stereo not drawn)?
%Inh (PHKG1): 15%; %Inh (PHKG2): 16%; %Inh (PIK3C2B): 3%; %Inh (PIK3C2G): 17%; %Inh (PIK3CA): 9%; %Inh (PIK3CB): 28%; %Inh (PIK3CD): 0%; %Inh (PIK3CG): 5%; %Inh (PIK4CB): 0%; %Inh (PIKFYVE): 17%

For `O=C(Nc1n[nH]c2nc(-c3nccs3)c(Br)cc12)C1CCCC1` [SB-742609], which “%Inh” value (PHKG1) is on record?
Its value is 0%.

What about the “%Inh” value (PHKG2) of the same compound?
Its value is 0%.

And the “%Inh” value (PIK3C2B)?
Its value is 0%.

What about the “%Inh” value (PIK3C2G) of the same compound?
Its value is 0%.

And the “%Inh” value (PIK3CA)?
The value was 0%.

And the “%Inh” value (PIK3CB)?
Its value is 0%.

What about the “%Inh” value (PIK3CD) of the same compound?
Its value is 0%.

What about the “%Inh” value (PIK3CG) of the same compound?
Its value is 0%.

And the “%Inh” value (PIK4CB)?
The value was 0%.

And the “%Inh” value (PIKFYVE)?
Its value is 0%.

Which results are given for `Cc1cccc(-c2cc(Nc3ccncc3)c3ccccc3n2)n1` [GSK223675]?
%Inh (PHKG1): 0%; %Inh (PHKG2): 1%; %Inh (PIK3C2B): 4%; %Inh (PIK3C2G): 0%; %Inh (PIK3CA): 7%; %Inh (PIK3CB): 0%; %Inh (PIK3CD): 0%; %Inh (PIK3CG): 7%; %Inh (PIK4CB): 21%; %Inh (PIKFYVE): 23%
